Assay results taken from PubChem BioAssay AID2315 (National Center for Advancing Translational Sciences (NCATS), 2010).
The campaign covered roughly 290,000 compounds. About 27,000 (9.3%) were called active. What follows is part of a selection rich in actives, with near analogues and random picks from the rest. A number with no mark means an inactive call. Cut-off read from the data, not from the text of the source: active = inhibition mostly above about 28% (no sharp cut-off); inactive = mostly below about 43%.

Experiment: A qHTS for Small Molecule Inhibitors of Shiga Toxin; note: 0% is about no effect
Conditions: Vero cells, Shiga toxin protein synthesis inhibition reporter; at 38.7 µM, stronger effect = higher value
Compound Cc1ccc(C(=O)Oc2ccc(C(=S)N3CCOCC3)cc2)cc1 has an inhibition of 3.46%. Work on COc1ccc(CN(C)C(=O)Cc2ccsc2)c(OC)c1OC yielded an inhibition of -10.3%. CCn1ccnc1CNC(=O)CC1C(=O)NCCN1Cc1ccc(F)cc1Cl (centres undefined) showed an inhibition of -5.69%. CCOc1ccc(C(C)=O)cc1COC(=O)c1cnc(Cl)c(Cl)c1 showed an inhibition of 14.4%. In the case of CC(=O)c1cc(C#N)c(SCC(=O)Nc2nccs2)nc1C, the inhibition is reported as 65% (active). With COCC(C)n1c(C)cc(C(=O)COc2ccc(C)nc2[N+](=O)[O-])c1C (centres undefined) the inhibition was 27%. For CCCNC(=O)c1c(Cl)cnn1-c1ccc(C)cc1, the inhibition was 59.9% (active). In the case of COc1ccc2cc(C(=O)NCC3CCCO3)[nH]c2c1 (centres undefined), the inhibition is reported as 81.7% (active). Work on Cc1ccc(/C=N/NC(=O)Cn2nc(C)c(Br)c2C)o1 yielded an inhibition of -6.63%. Compound Cc1cccc(C(=O)c2cccc(C)c2)c1 has an inhibition of 43.6%. With CC(=O)Nc1ccc(NC(=O)C2CCCN2S(=O)(=O)c2cccc(C(F)(F)F)c2)cc1 (centres undefined) the inhibition was -1.36%. Compound O=C(Nc1ccccc1)N1CCN(C(=O)Nc2ccccc2)CC1 has an inhibition of 14.4%. In the case of O=S(=O)(NC1CCCCC1N1CCC(O)CC1)c1ccc(Cl)cc1 (centres undefined), the inhibition is reported as -13.2%. In the case of COc1cc(S(=O)(=O)Nc2ncn[nH]2)ccc1Cl, the inhibition is reported as -3.71%. Cc1cc(C)nc(NS(=O)(=O)c2ccc(N3C(=O)C4CCCCC4C3=O)cc2)n1 (centres undefined) showed an inhibition of -4.6%. Compound COc1cccc(NC(=O)N2C3CCCC2CC(NC(C)=O)C3)c1 (centres undefined) has an inhibition of -2.41%. With CCOC(=O)C1=C(C(=O)OCC)C(C(=O)OCC)N(S(=O)(=O)C(F)(F)F)c2ccccc21 (centres undefined) the inhibition was 18.6%. For CC(=O)c1cc(C#N)c(N2CC(C)OC(C)C2)nc1C (centres undefined), the inhibition was -8.18%. With Cn1nccc1C(=O)NC1CCCc2c1cnn2-c1ccc(F)cc1F (centres undefined) the inhibition was 10.4%. CCOc1ccc(N2CC(C(=O)NCc3ccccn3)CC2=O)cc1 (centres undefined) gave an inhibition of -7.37%. With O=C(CP(=O)(c1ccccc1)c1ccccc1)N1CCOCC1 the inhibition was -5.31%. In the case of COc1ccc(CNC(=O)C2CCN(C(=O)c3ccccc3)CC2)cc1, the inhibition is reported as -21.8%. For S=C(NCCc1ccccc1)N1CCCCC1, the inhibition was 66.4% (active). For COc1ccc(OCC(O)CN(C)C(=O)C(C)Oc2ccccc2)cc1 (centres undefined), the inhibition was -1.44%. In the case of CN1c2ccc([N+](=O)[O-])cc2C(C)(C)C12C=Cc1cc(C(=O)O)ccc1O2 (centres undefined), the inhibition is reported as 6.92%. In the case of Cc1ccc(S(=O)(=O)N(CC(O)CN2C(=O)NC(C)(C)C2=O)c2cccc([N+](=O)[O-])c2)cc1 (centres undefined), the inhibition is reported as -12.9%. With COc1ccccc1N1CC(C(=O)Nc2nnc(SCC(=O)NC(C)C)s2)CC1=O (centres undefined) the inhibition was 4.29%. In the case of CCOC(=O)n1c(SCC(=O)N(CC)CC)nc2ccccc21, the inhibition is reported as -11%. O=C(CC1CCCCC1)NCc1ccco1 gave an inhibition of -2.21%. COc1ccc(N/C=C(\C2OC(=O)c3ccccc32)[N+](=O)[O-])cc1 (centres undefined) showed an inhibition of 15.2%. In the case of Cc1ccc(C(=O)NNc2ncnc3ccccc23)cc1, the inhibition is reported as 76.1% (active). With CCCc1cc(-c2nc(-c3ccc(C)cc3)cs2)ccn1 the inhibition was 68% (active). Cc1cccn2c(=O)c(/C=C(\C#N)C(N)=O)c(N3CCCCCC3)nc12 gave an inhibition of -3.79%. With CSc1ccccc1NC(=O)c1cc(Cl)sc1Cl the inhibition was 25.1%. CCOC(=O)C1(CCOc2ccccc2)CCN(Cc2cc(OC)cc(OC)c2)CC1 gave an inhibition of -16.1%. In the case of Cc1cccc(OCc2ccc(C(=O)Nc3ccc(F)cc3)cc2)c1, the inhibition is reported as -8.13%. In the case of CC(=O)c1c(Nc2ccccc2)sc(C(=O)c2ccccc2)c1C, the inhibition is reported as -8.12%. In the case of C/C(=N\NC(=O)OC(C)(C)C)c1ccc[nH]1, the inhibition is reported as 94.2% (active). CN(CC(=O)NCc1ccncc1)S(=O)(=O)c1ccc(Br)cc1 showed an inhibition of 9.73%. For CN(c1ccc(C(=O)N2CCc3ccccc3C2)cc1)S(C)(=O)=O, the inhibition was 52.2% (active). O=C(CSc1nc2ccccc2s1)Nc1ccc(C(=O)O)cc1 gave an inhibition of -1.35%. Work on CC(C)Cn1cnc2c1c(=O)n(CC(=O)NN)c(=O)n2Cc1ccccc1 yielded an inhibition of -7.02%. CCOc1ccc(NC(=O)c2nc(SCC)ncc2Cl)cc1 showed an inhibition of -3.26%. With O=C(CCn1c(SCC(=O)c2ccccc2)nc2ccccc2c1=O)NCc1ccc(F)cc1 the inhibition was -27.4%. O=C(Cc1ccccc1)Nc1cccc(NC(=O)c2ccccc2)c1 gave an inhibition of -14.6%. In the case of CCOC(=O)Nc1ccc(NC(=O)OCC)cc1, the inhibition is reported as 52.3% (active). Compound Cc1cccn2c(=O)c3cc(C(=O)NC4CCCCC4)sc3nc12 has an inhibition of -2.1%. With Cc1cccc(NC(=O)Cn2cc(C(=O)c3ccco3)c3ccccc32)c1 the inhibition was -14.6%. In the case of C/C(N)=C(/C#N)C(=O)COC(=O)C1=NN(c2ccccc2)C(=O)CC1, the inhibition is reported as -13.8%. In the case of Cc1ccc(Cc2nc(-c3cccc(C)c3)no2)cc1, the inhibition is reported as 48.1% (active). Work on COc1ccc(N(C(=O)c2cccnc2)S(=O)(=O)c2ccc(OC)c(OC)c2)cc1 yielded an inhibition of -7.61%. For O=[N+]([O-])c1cnc2ccc3ccccc3c2c1, the inhibition was 27.3%. For O=C(CN1CCN(c2ccccc2F)CC1)c1ccc2c(c1)OCO2, the inhibition was 53% (active). For Cc1ccc(NC(=O)c2oc3ccccc3c2C)c([N+](=O)[O-])c1, the inhibition was 46.2% (active). In the case of CN1C(=O)/C(=C\c2cc(Br)cs2)c2ccccc21, the inhibition is reported as 76.4% (active). For COc1cc(OC)cc(C(=O)NCC(=O)OCc2csc(-c3ccccc3)n2)c1, the inhibition was 21%. With Cc1ccc(-c2noc(-c3ccccc3C(=O)NCC3CCCO3)n2)cc1 (centres undefined) the inhibition was 48.4% (active). CCn1c(SCC(=O)Nc2ccc(Br)cc2)nc2sc3c(c2c1=O)CCN(C)C3 gave an inhibition of 18.8%. For Fc1ccc2nc(N3CCCCC3)sc2c1, the inhibition was 82% (active). With O=S(=O)(NCC1CC1)c1ccc(F)c(Cl)c1 the inhibition was 1.18%. With COc1cccc2c(C)c(C(=O)O)[nH]c12 the inhibition was -35.1% (active). Compound O=C(c1c(Cl)cccc1Cl)N1CCN(c2cccc3[nH]ccc23)CC1 has an inhibition of -6.91%. Work on O=C(CN(C(=O)CNC(=O)c1cccs1)c1cccc(F)c1)NC1CCCCC1 yielded an inhibition of -5.58%. With O=C(c1ccc(Cl)cc1)n1cnc2ccccc21 the inhibition was -4.02%. Compound Cc1ccc2c(c1)N(S(=O)(=O)c1cc(-c3cc(C)no3)ccc1C)CCO2 has an inhibition of 18.2%. In the case of CCOC(=O)C1(Cc2ccccc2C)CCCN(C(=O)c2ccc(COC)o2)C1 (centres undefined), the inhibition is reported as 121% (active). In the case of O=C(c1ccccc1)c1ccc(C(=O)N2CCN(c3ccccc3)CC2)cc1, the inhibition is reported as 30.8%. COc1ccc(CNC(=O)CN(C(=O)c2csnn2)c2cnc3ccccc3c2)cc1 showed an inhibition of -8.3%. Compound O=C(COc1ccc(S(=O)(=O)Nc2cccc(C(F)(F)F)c2)cc1)N1CCOCC1 has an inhibition of -9.6%. With COc1ccc(CC(=O)Nc2cc(S(=O)(=O)N3CCCCC3)ccc2N2CCN(C)CC2)cc1 the inhibition was 2.85%. With COc1ccc(C2/C=C\CN(Cc3ccco3)C(C)C(=O)N2Cc2ccc(F)cc2)cc1 (centres undefined) the inhibition was -2.61%. Cc1cccc(NC(=O)c2ccc(OCC(=O)NCc3ccccc3)cc2)c1C showed an inhibition of -9.42%. With O=C(C1CCCO1)N1CCN(S(=O)(=O)c2ccc(Br)cc2)CC1 (centres undefined) the inhibition was -30%. O=C(Nc1ccccc1)Nc1ccccc1C(=O)NCc1ccco1 gave an inhibition of 17.2%. With O=S(=O)(Cc1nnnn1-c1ccc(Br)cc1)c1ccc(F)cc1 the inhibition was -1.52%. O=C(CSc1nnc(-c2cccnc2)n1CCc1ccccc1)NCc1ccccc1 showed an inhibition of 9.64%. COc1cc(C(=O)NCc2cc3cc(Cl)ccc3n2C)cc(OC)c1OC showed an inhibition of -6.37%. CCN1CCN(C(=O)C2CCCN(S(=O)(=O)c3ccc(OC)c(OC)c3)C2)CC1 (centres undefined) showed an inhibition of 11.9%. COc1ccc(NC(=O)CN2C(=O)CSc3ccc(S(=O)(=O)N4CCC(C)CC4)cc32)cc1 showed an inhibition of 1.63%. Work on CC(C)n1cnc2c(Nc3cccc(Cl)c3)nc(N(CCO)CCCO)nc21 yielded an inhibition of -2.33%. With CCN1CCN(C(=O)CSc2ccc(C)cc2)CC1 the inhibition was 52.4%. With COc1ccc(C(=O)NC2CC2)cc1OC1CCN(Cc2cnn(C)c2)CC1 the inhibition was 14.2%. With O=C(NCCNc1ccccc1[N+](=O)[O-])c1ccccc1F the inhibition was 61.5% (active). For CC(=O)c1ccc(NC(=O)Nc2ccc([N+](=O)[O-])cc2C)cc1, the inhibition was -6.96%. With O=C(Nc1cccc(Cl)c1N1CCOCC1)c1cccnc1 the inhibition was -2.36%. Work on O=C(CN1CCN(S(=O)(=O)c2ccc(F)cc2)CC1)NC1CC1 yielded an inhibition of -30.6%. COc1ccc2oc(C(=O)NCC(Cc3ccccc3)N(C)C)c(C)c2c1 (centres undefined) showed an inhibition of 19.2%. In the case of C=C(C)CSc1nc(N)c2c3c(sc2n1)CCC3, the inhibition is reported as 77.1% (active). With O=C(Nc1ccc(S(=O)(=O)NCC2CCCO2)cc1)c1ccc(F)cc1 (centres undefined) the inhibition was -1.55%. In the case of COc1ccc2c(Cl)c(-c3nnco3)sc2c1, the inhibition is reported as -0.739%. With Cc1ccc(CSc2nsc(C)c2C#N)cc1 the inhibition was 31.1% (active). Cc1ccc(NC(=O)/C(=C\c2ccccc2)NC(=O)c2ccco2)cc1 gave an inhibition of 15.6%. In the case of CCc1ccc(/C=C2\SC(N3CCOCC3)=NC2=O)cc1, the inhibition is reported as 42.9%. Compound CCN(c1cccc(C)c1)S(=O)(=O)c1ccc(-c2coc(C)n2)cc1 has an inhibition of -6.9%.
